PubChem BioAssay (NCI)
Compounds without any hit were thinned out: in the full panel of roughly 79,000, 15% have a hit. Unmarked numbers belong to inactive results. The source made the active and inactive calls. No stated cut-off is given here; in the data, active means growth inhibition above about 70%; inactive means the rest.

Tests used:
[1] = NCI Yeast Anticancer Drug Screen. Data for the rad50 strain (AID 155);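 further: 0% = growth of vehicle-only cultures of the same strain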; settings: S. cerevisiae rad50 strain growth inhibition; at 50.0 µM; hits give high values
Summary of the method: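 Inhibition values express reduced yeast growth in compound-treated cultures relative to vehicle-treated controls.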

[2] = NCI Yeast Anticancer Drug Screen. Data for the mec2-1 strain (AID 157); settings: S. cerevisiae mec2-1 strain, at 50.0 µM, hits give high values
Summary of the method: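 Each compound was tested on mec2-1 yeast, a strain altered in DNA damage repair or cell cycle control. Growth inhibition is reported relative to vehicle.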

[3] = NCI Yeast Anticancer Drug Screen. Data for the sgs1 mgt1 strain (AID 161);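 further: 0% = growth of cultures given vehicle only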; settings: S. cerevisiae sgs1 mgt1 strain, at 50.0 µM, hits give high values
Summary of the method: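 Test agents were incubated with a DNA-repair-mutant yeast strain. Growth was then read and compared against vehicle-treated controls.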

[4] = NCI Yeast Anticancer Drug Screen. Data for the cln2 rad14 strain (AID 165);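 further: 0% = growth equal to vehicle treated cultures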; settings: S. cerevisiae cln2 rad14 strain, at 50.0 µM, hits give high values
Summary of the method: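 Test compounds were added to cln2 rad14 yeast cultures; inhibition of growth was then determined by comparison with vehicle treatment.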

[5] = NCI Yeast Anticancer Drug Screen. Data for the bub3 strain (AID 167); settings: S. cerevisiae bub3 mutant strain, at 50.0 µM, hits give high values
Summary of the method: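 Steps: expose the mutant yeast strain to compound; grow alongside vehicle-treated cultures; measure growth; express inhibition against the vehicle cultures.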

[6] = NCI Yeast Anticancer Drug Screen. Data for the mlh1 rad18 strain (AID 175); settings: S. cerevisiae mlh1 rad18 strain growth inhibition; at 50.0 µM; hits give high values
Summary of the method: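 Inhibition values reflect reduced growth of mutant yeast versus vehicle-treated controls following compound exposure; the mutations affect DNA damage repair.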

Row | Compound | growth inhibition [1] | growth inhibition [2] [%] | growth inhibition [3] | growth inhibition [4] [%] | growth inhibition [5] [%] | growth inhibition [6] [%]
1 | O=c1ccc2cc(Cl)ccc2o1 | 12.6% | -12.9 | -7.8% | -16.4 | 18.1 | -20.1
2 | COc1ccc2c(c1)OC(C)(C)c1c-2n(C)c2c(F)cccc2c1=O | 14.8% | 8.7 | 16.1% | 14.2 | 5.35 | 29.8
3 | O=C1CCCC2C1C1CCCC(=O)C21 (stereo unspecified) | 6.95% | -7.45 | 3.1% | 0.9 | 3.15 | 20.2
4 | COC(=O)c1ccccc1S(=O)(=O)NC(C)C | 10.8% | -1.15 | 16.9% | 11.8 | -4.7 | 25.8
5 | O=P(CCC(CC(F)(F)C(F)(F)C(F)(F)C(F)(F)C(F)(F)C(F)(F)C(F)(F)F)P(=O)(N1CC1)N1CC1)(N1CC1)N1CC1 (stereo unspecified) | 5.1% | 3.5 | -1.6% | -5.1 | -0.35 | 2.35
6 | CC1(C)COC(c2cc(Br)ccc2Br)=N1 | 4.9% | -16.2 | 7% | 3.45 | -3.3 | 1.35
7 | O=C(O)/C=C/C(=O)Nc1ccc2c(c1)C(O)c1ccccc1-2 (stereo unspecified) | -56.4% | -12.9 | -1.9% | -45.7 | -7.2 | -4.55
8 | O=C(CC1NCCS1)OCc1ccc(Br)cc1 (stereo unspecified) | 26.5% | 14.1 | 9.8% | 24.7 | 16.9 | 50
9 | O=C(c1ccccc1)N(Cc1ccccc1)Cc1ccccc1 | 1% | 35.1 | 26.4% | -34.2 | 41 | 28.2
10 | O=S(=O)(Nc1ccccc1C(O)c1ccccc1)c1ccccc1 (stereo unspecified) | 35.5% | 0.8 | 12.3% | -27 | 13.5 | 34.4
11 | CCN(CC)CCOc1ccc(/C(C#N)=C/c2ccc(OCCN3CCCCC3)cc2)cc1 | 35% | 20.9 | 57.3% | 64.9 | 26.2 | 33.5
12 | Oc1cccnc1I | 24.4% | 3.1 | 18.5% | 19.5 | 18 | 10.2
13 | Nc1cccc(CC(NC(=O)c2ccccc2)C(=O)O)c1 (stereo unspecified) | -16.4% | 2.1 | 12.1% | -4.3 | 28.6 | -22.7
14 | COc1ccc(CC(=O)c2c(OC)c3c(c4c2OC(C)(C)CC4)OC(C)(C)CC3)cc1OC | 21.1% | -14.8 | 8.1% | 16.5 | 33.9 | 34.4
15 | CCN(CC)/[N+]([O-])=N/OC | -13.6% | -0.3 | 10.9% | 13.4 | 10.3 | 1.35
16 | Nc1nnc2nc(CC(=O)c3ccc4ccccc4c3)c(=O)[nH]n12 | -1.85% | 10.9 | -0.1% | -21.2 | -4.15 | 2.05
17 | CC(=O)OCC(C)CCC(C)COC(C)=O (stereo unspecified) | -22.2% | -9.4 | -21.8% | -11.4 | 0.45 | -31.6
18 | CC1CCC(C(C)C)C(OS(=O)(=O)c2ccccc2)C1 (stereo unspecified) | 0.1% | -26.7 | -10.4% | 17.3 | 11.6 | 1.8
19 | Cc1ccc(N2C(=O)ON(c3ccccc3)C2c2ccccc2)cc1 (stereo unspecified) | 3.6% | -5.8 | -4.45% | 5.9 | 12.4 | -15.9
20 | Cc1cc(Cl)ccc1C(=O)O | -0.9% | 9.7 | 13.3% | 1.35 | -12.8 | 20.2
21 | CC(N)(CCBr)C(=O)O (stereo unspecified) | 3.85% | 5.2 | -0.05% | -4.75 | -5.95 | -17.4

Row | Compound | growth inhibition [1] | growth inhibition [2] [%] | growth inhibition [3] | growth inhibition [4] [%] | growth inhibition [5] [%] | growth inhibition [6] [%]
22 | O=c1c2cc([N+](=O)[O-])ccc2c2ccc([N+](=O)[O-])cc2c(=O)n1-c1ccc2c(c1)Cc1ccccc1-2 | 21.5% | -21 | -19.2% | -21.4 | -8.35 | -5
23 | O=C(CO)C(O)C(O)C(O)CO (stereo unspecified) | 1.65% | -9.75 | -7.45% | 8.75 | 19.9 | 0.95
24 | CCOC(=S)SCCSC | 11.7% | 6.3 | -1.45% | 4.35 | -3.6 | 11.6
25 | O=NN(CCOS(=O)(=O)c1ccc(Br)cc1)C(=O)NC1CCCCC1 | 32% | 9.25 | 18.6% | 28.6 | -1.95 | 25.2
26 | CC(C)(C)c1cc(/C=N/NC(=S)Nc2ccccc2)cc(C(C)(C)C)c1O | 25.9% | 8.35 | 41% | -26.3 | -7.15 | 41.5
27 | O=C1Nc2ccc(Br)cc2C1(O)Cc1cccc([N+](=O)[O-])c1 (stereo unspecified) | 7.35% | 12.2 | 13.5% | 3.55 | -12.9 | 11.8
28 | CNc1ncnc2c1ncn2C1OC(CO)C(O)C1O (stereo unspecified) | -1.4% | 9.95 | 4.45% | -20.1 | -4.1 | 6
29 | COCC(=O)c1ccc(C#N)cc1 | 4.35% | -20.2 | -7.25% | -39 | 4.45 | 2.2
30 | CCOC(=O)c1cnc2ccccc2c1OCC | -5.45% | -12.2 | -6.5% | -43.9 | 2.55 | 0.55
31 | O=C(O)C1Cc2ccccc2OC1=O (stereo unspecified) | -18% | -25.6 | -16.7% | 0.6 | 0.35 | -21.6
32 | Cc1ccc(C)c(NC(=O)/C=N/O)c1 | 1% | -5.95 | 18.5% | 12.4 | 2.3 | 1
33 | COC(=O)C1=C(C)NC(C)=C(C(=O)OC)C1c1cc2ccccc2n2nnnc12 | 26.7% | 11.1 | 31.2% | -1.75 | 7.5 | 47.4
34 | O=C(O)/C=C/C(=O)Nc1cc(Cl)cc2c1-c1c(Cl)cc(Cl)cc1C2O (stereo unspecified) | 83.7% (active) | 54 | 84% (active) | -5.45 | 11.3 | 51.9
35 | Cc1ccc(NC(=O)Oc2ccc(Cl)cc2Cl)cc1NC(=O)Oc1ccc(Cl)cc1Cl | -20.1% | -1.15 | -13.3% | -13.1 | -3.2 | -42.7
36 | CCCCn1cnc2c(=S)nc[nH]c21 | -2.7% | -1.9 | -6.35% | -11.6 | -1 | -0.95
37 | C1=CC([P+](Cc2ccccc2)(c2ccccc2)c2ccccc2)CC1 (stereo unspecified) | 81.8% (active) | 65.5 | 55.9% | -1.55 | 52.6 | 52.9
38 | Cc1ccc(S(=O)(=O)CN2C(=O)C(c3ccccc3)(c3ccccc3)C23OC(c2ccc(Cl)cc2)=CC3=O)cc1 (stereo unspecified) | -2.35% | -7.7 | -5.7% | -20.1 | -35.7 | -21.9
39 | CC1(C)CNC(=O)C2(C=NC(C)(C)CNC(=O)C3(C=N1)CCCO3)CCCO2 (stereo unspecified) | -10.2% | -5.6 | -36.2% | -8.55 | -17.6 | -11.2
40 | Brc1ccc2c(c1)C1(c3cc(Br)ccc3-2)c2cc(Br)ccc2-c2ccc(Br)cc21 | 2.45% | -5.9 | -13.7% | 22.7 | 5.25 | 3.95
41 | C1CCC(C2CCCC[N-]2)[N-]C1.C1CCC(C2CCCC[N-]2)[N-]C1.O=C(O)C(=O)O.[Ru+4] (stereo unspecified) | 31.8% | 9.4 | 16.2% | 11.8 | -3.25 | 7.9
